A selection: hits, their analogues and other compounds. The true share with any hit is near 3.4%.
TEAD-YAP block = TEAD-YAP interaction inhibition | HEK-TIYL cells, TEAD-Gal4/YAP UAS-luciferase luminescence | inhibition, % at 9.12 µM | 1.4% of 640,000 active | AID 1259422; in the data active = inhibition above about 32%;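 also: 0% = median of test compound wells and 100% = reference inhibitor wells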
GPR151 activ = human GPR151 activation; Q8TDV0; 1% of 650,000 active; PathHunter beta-arrestin GPR151 cells, luminescence; AID 1508602; activation, % at 11.2 µM; in the data active = activation above about 4.9%;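 also: 0% = median of compound wells and 100% = cells with positive control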
Target sequence (Q8TDV0 whole entry, looked up): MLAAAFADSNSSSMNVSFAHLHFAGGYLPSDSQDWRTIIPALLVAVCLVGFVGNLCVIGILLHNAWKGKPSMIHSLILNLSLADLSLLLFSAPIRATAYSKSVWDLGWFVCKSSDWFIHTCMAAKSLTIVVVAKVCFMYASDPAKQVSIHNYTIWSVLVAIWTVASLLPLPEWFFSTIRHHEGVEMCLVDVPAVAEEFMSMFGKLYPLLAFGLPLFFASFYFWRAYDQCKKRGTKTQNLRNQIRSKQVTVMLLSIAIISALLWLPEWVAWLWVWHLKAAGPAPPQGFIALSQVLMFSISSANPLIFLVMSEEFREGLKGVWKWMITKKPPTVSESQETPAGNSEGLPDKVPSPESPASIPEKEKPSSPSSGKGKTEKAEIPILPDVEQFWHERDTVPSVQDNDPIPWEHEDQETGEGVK
MITF inh = inhibitors of human MITF; O75030; AlphaScreen MITF homodimerization, bead proximity signal; inhibition, % at 2.6 µM; 0.91% of 650,000 active; in the data active = inhibition above about 50%;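 also: 0% = vehicle wells with protein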
FBW7 act = activators of human E3 ligase FBW7. 0.13% of 650,000 active. normalized activity (activation), % at 26.1 µM. AlphaScreen FBW7–phospho-cyclin E peptide binding, activator screen. AID 1259310; in the data active = normalized activity above about 1.9%;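 also: purified mutant Fbw7 with reduced substrate affinity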
An asterisk follows results filed as active; ! = not confirmed by another sample.

For c1ccc2c(N3CCNCC3)cccc2c1 the results were TEAD-YAP block 2, GPR151 activ 4, MITF inh -16 and FBW7 act 0.
For CC1=[N+](C)c2c(ccc3ccccc23)C1(C)C the results were TEAD-YAP block 60*, GPR151 activ 1, MITF inh 26 and FBW7 act 0.
Screening CCc1c(C)sc2ncn(C3CCNCC3)c(=O)c12 returned TEAD-YAP block -16, GPR151 activ 0, MITF inh -17 and FBW7 act 0.
Screening Cc1nc2c3ccccc3cc[n+]2c(C)c1C returned TEAD-YAP block 17, GPR151 activ 0, MITF inh 16 and FBW7 act 0.
For O=C(c1ccccc1)c1c(-c2ccccc2)n(Cc2ccccc2)c2ccc(O)cc12 the results were TEAD-YAP block -12, GPR151 activ 0, MITF inh 10 and FBW7 act 0.
For COCC1=C(C(=O)OC)C2(C(=O)Nc3ccccc32)C(C#N)=C(N)O1 (stereo unspecified) the results were TEAD-YAP block 15, GPR151 activ 0, MITF inh 10 and FBW7 act 0.
Screening CCN1CCN(Cc2ccc(OC)cc2O)CC1 returned TEAD-YAP block 2, GPR151 activ 0, MITF inh 22 and FBW7 act 0.
Screening CCC1/C=C/C=C/C[C@H](C)[C@@H](O)[C@](C)(O)C(=O)[C@@H](C)[C@H](O)[C@@H](C)C(=O)[C@H](C)[C@@H](O)[C@H](C)/C=C/C(=O)OC2[C@@H](C)C(CC1)OC1(CC[C@@H](C)C(C[C@H](C)O)O1)[C@@H]2C (stereo partly specified) returned TEAD-YAP block 94*, GPR151 activ 4, MITF inh -1 and FBW7 act 0.
CO[C@@H]1C[C@@H](C[C@H]2CC[C@H](C)[C@H]([C@@H](C)C(=O)O)O2)O[C@]2(O[C@](C)([C@H]3CC[C@@](C)([C@@H]4O[C@@H]([C@H]5O[C@@](O)(CO)[C@H](C)C[C@@H]5C)C[C@@H]4C)O3)C[C@H]2C)[C@@H]1C was read as TEAD-YAP block 77*, GPR151 activ -3, MITF inh 12 and FBW7 act 0.
`O=c1c2ccccc2nc(/C=C/c2ccc([N+](=O)[O-])o2)n1-c1cccc(O)c1` gave TEAD-YAP block 34*, GPR151 activ 0, MITF inh 3 and FBW7 act 0.
For CCOc1cccc(OCC)c2c(C)[n+](Cc3ccccc3)c(C)c1-2 the results were TEAD-YAP block 0, GPR151 activ -1, MITF inh 11 and FBW7 act 0.
For O=C1NC(=S)N(Cc2ccco2)C(=O)/C1=C\c1cccs1 the results were TEAD-YAP block -2, GPR151 activ 2, MITF inh 82* and FBW7 act -1.
For CCN(CC)P(=S)(c1ccc(/C=N/NC(N)=S)s1)N(CC)CC the results were TEAD-YAP block 8, GPR151 activ -1, MITF inh 0 and FBW7 act 0.
COc1ccc(/C=C/c2cc(O)cc(O)c2)cc1 was read as TEAD-YAP block 92*, GPR151 activ -6, MITF inh -3 and FBW7 act 0.
For C[C@@H]1O[C@@H](O[C@@H]2C=C3CCC4C(CC[C@]5(C)[C@@H](c6ccc(=O)oc6)CC[C@]45O)[C@@]3(C)CC2)[C@H](O)[C@H](O)[C@H]1O (stereo partly specified) the results were GPR151 activ 10*, MITF inh 5 and FBW7 act 0.
For COc1ccc(CN2CCN(CC(C)C)C(CCO)C2)c(OC)c1 (stereo unspecified) the results were TEAD-YAP block -4, GPR151 activ 0, MITF inh 2 and FBW7 act 0.
For CCOC(=O)C1C2NC(=S)N(c3cccc(Cl)c3)C1(C)Oc1ccccc12 (stereo unspecified) the results were TEAD-YAP block 5, GPR151 activ 0, MITF inh 8 and FBW7 act 0.
CN1/C(=C/C=C/c2oc3ccccc3[n+]2C)Oc2ccccc21 (tested in a mixture with another compound) was read as TEAD-YAP block 79*, GPR151 activ 0, MITF inh 3 and FBW7 act 0.
Screening CC(=O)O[C@@H]1C[C@@]2(C)[C@H](c3ccoc3)C[C@H]3O[C@]32[C@]2(C)C(=O)C(O)=C3C(C)(C)C(=O)C=C[C@]3(C)C12 (stereo partly specified) returned TEAD-YAP block 72*, GPR151 activ 3, MITF inh 9 and FBW7 act 0.
`CCOC(=O)C1C2NC(=S)N(c3cccc(Cl)c3)C1(C)Oc1c(Cl)cc(Cl)cc12` (stereo unspecified) gave TEAD-YAP block 55*, GPR151 activ -1, MITF inh -10 and FBW7 act 0.
`COc1ccc2c(c1)[nH]c1c(C)nccc12` gave TEAD-YAP block 85*!, GPR151 activ 0, MITF inh -9 and FBW7 act 0.
For CO[C@@H]1C(O)[C@H](O[C@H]2CC[C@@]3(C=O)[C@H](CC[C@@H]4[C@@H]3CC[C@]3(C)[C@@H](C5=CC(=O)OC5)CC[C@]43O)C2)OC(C)[C@@H]1O (stereo partly specified) the results were TEAD-YAP block 101*, GPR151 activ -1, MITF inh -4 and FBW7 act 0.
For O=C1NC(=S)NC(=O)C1=Cc1ccc(-c2ccc(C(=O)O)c(O)c2)o1 the results were TEAD-YAP block -7, GPR151 activ 0, MITF inh 82* and FBW7 act 0.
Screening COc1ccc(N2C(=O)/C(=C\c3ccc(C)o3)C(=O)NC2=S)cc1 returned TEAD-YAP block -2, GPR151 activ -1, MITF inh -3 and FBW7 act 0.
For NC(=O)C1CCN(/C=C2\C(=O)NC(=O)N(Cc3ccco3)C2=O)CC1 the results were TEAD-YAP block 12, GPR151 activ -1, MITF inh 58* and FBW7 act 0.
Screening COc1ccc(C(CNc2ccc([N+](=O)[O-])c3cnccc23)N(C)C)cc1OC (stereo unspecified) returned TEAD-YAP block -5, GPR151 activ -1, MITF inh 1 and FBW7 act 0.
`CCOC(=O)c1cccc(NC(=O)CCc2nc(C3=CCN(C)CC3)no2)c1` gave TEAD-YAP block 12, GPR151 activ 2, MITF inh 9 and FBW7 act 1.
For COc1ccc(N2CCN(Cc3ccc(N(C)C)cc3)CC2)cc1 the results were TEAD-YAP block 2, GPR151 activ -1, MITF inh 71* and FBW7 act -1.
C=C(C)CN1CC[C@]23c4c5ccc(O)c4O[C@H]2c2[nH]c4ccccc4c2CC3(O)C1C5 (stereo partly specified) was read as TEAD-YAP block 1, GPR151 activ -2, MITF inh -3 and FBW7 act 0.
Screening COc1ccccc1/C=C/c1nc2ccccc2c(=O)n1-c1ccccc1 returned TEAD-YAP block -8, GPR151 activ 1, MITF inh 0 and FBW7 act 0.

Bioassay records: PubChem BioAssay, The Scripps Research Institute Molecular Screening Center
